Assay outcomes: PubChem BioAssay, Broad Institute
A selection: hits, their analogues and other compounds. The true share with any hit is near 3.4%.
LGR2 inh: inhibitors of bursicon-induced LGR2 CRE-luciferase signal, primary screen, cell-based, HEK293, CRE-luciferase reporter, bursicon stimulation. AID 720647, 2013. Drosophila bursicon receptor LGR2 (rickets). inhibition, % at 9.99 µM. bursicon-stimulated, 4 h. 0.35% of 380,000 active;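 active = drop in luminescence signal, shown as inhibition above about 50% in the replicate tests, limit read from the data, passing the limit was not always enough; inconclusive = probably only some replicates passing the limit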;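 also: agonist challenge used bursicon conditioned medium at about half maximal strength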
EWS-Fli block: EWS/Fli-driven NR0B1 reporter inhibitors, primary screen, A673 cells, NR0B1 luciferase, luminescence, MLPCN library. viability-normalised. AID 651661, 2012. inhibition, % at 12.6 µM. 0.67% of 350,000 active;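 active = mean inhibition of at least 50% after viability correction, with every replicate also passing that limit; inconclusive = mean reaches 50% but only one of two replicates passes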;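 also: firefly luciferase signal divided by Alamar Blue viability fluorescence both relative to DMSO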
SIRT5 block: SIRT5 desuccinylase inhibitors, primary screen, biochemical, fluorescence imaging, single point, set 5. NAD-dependent protein deacylase sirtuin-5, mitochondrial (Homo sapiens), Q9NXA8. Purified SirT5, succinyl-peptide AMC, trypsin-coupled fluorescence. inhibition, % at 15 µM. 1.1% of 330,000 active; in the data active = inhibition above about 15%; inconclusive = no clear call, values can overlap the other calls
Target sequence (Q9NXA8 whole entry, looked up): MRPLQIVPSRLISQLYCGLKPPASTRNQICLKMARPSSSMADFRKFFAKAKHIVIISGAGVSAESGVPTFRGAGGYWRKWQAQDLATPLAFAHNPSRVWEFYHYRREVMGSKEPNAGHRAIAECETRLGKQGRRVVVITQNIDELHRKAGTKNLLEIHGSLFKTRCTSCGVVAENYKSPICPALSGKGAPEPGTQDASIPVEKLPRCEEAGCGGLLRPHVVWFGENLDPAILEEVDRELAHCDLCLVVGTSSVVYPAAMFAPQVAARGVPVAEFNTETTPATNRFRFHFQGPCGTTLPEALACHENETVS
PGC1a acetyl inh: inhibitors of PGC1a acetylation signal, primary screen, cell-based, U2OS, AlphaScreen, inhibitor mode. AlphaScreen anti-acetyl-lysine; with virally co-expressed GCN5 acetyltransferase. inhibition, % at 15.6 µM. 0.17% of 350,000 active. AID 651687, 2012;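 active = every replicate shows inhibition of at least 40%; inconclusive = mean inhibition at least 40% but some replicate below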;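 also: 0% = neutral control wells and 100% = positive control wells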
PAX8 reporter: inhibitors of PAX8-driven TPO luciferase reporter, primary screen, RMG-I cells, single concentration; AID 652154, 2013; inhibition, % at 12.6 µM; SteadyGlo, 24 h; 1.2% of 360,000 active;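 active = mean replicate inhibition at least 60% with every replicate also reaching 60%; inconclusive = only one of the two criteria is met; inactive = mean below 60% and not all replicates reaching 60%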;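 also: luciferase light reporting Pax8 driven TPO promoter activity; plate controls were median of neutral control wells for no effect and mitoxantrone controls for full effect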
rRNA inh HTS: reduced GFP signal of wild-type E. coli, primary screen, bacterial rRNA inhibitor project, GFP/RFP fluorescence, OD600, single point; E. coli WT GFP vs humanized-ribosome RFP mutants, 24 h; stronger effect = lower value; DMSO median 0, no signal -100; GFP signal change (wild-type ribosome), % (no concentration beside the values); 1.6% of 350,000 active; AID 720706, 2013;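 active = significant combined selectivity score with lowered wild-type GFP, culture density cut under 30%, mutant RFP and density less affected; inactive = any of these conditions unmet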
Active calls of the source: *; ? = inconclusive; · = no result shown.

SMILES | LGR2 inh | EWS-Fli block | SIRT5 block | PGC1a acetyl inh | PAX8 reporter | rRNA inh HTS
O=C(CN1C(=O)COc2ccccc21)NNC(=O)Nc1ccccc1F | 2.4 | -4.4 | 25.7* | 5.9 | -4.2 | 2.8
O=Cc1s/c(=N\S(=O)(=O)c2ccccc2)n(CCCCl)c1Cl | 71.9* | 54.6* | 3.0 | · | 76.1* | 4.3
CCC(=O)N(C)C[C@H]1Oc2cc(C#CC3CCCC3)ccc2S(=O)(=O)N([C@@H](C)CO)C[C@H]1C | 16.2 | 6.8 | 2.8 | -10.0 | · | -3.4
CN(C)/C=C(\C#N)C(=O)N/N=C/c1ccc(F)cc1 | 1.3 | -23.2 | 1.7 | · | -21.9 | 0.2
CC(C)C(=O)Nc1cccc(COc2ccc(CN(Cc3ccccc3)C(=O)OC(C)(C)C)cc2)c1 | 19.4 | 24.6 | 0.4 | -30.8 | 71.7* | 10.5
COc1ccc(CN(C)C[C@@H]2Oc3ccc(NC(=O)CCC(F)(F)F)cc3CC(=O)N([C@H](C)CO)C[C@H]2C)cc1 | 6.3 | 11.3 | 5.3 | -17.1 | -4.0 | -1.6
O=C(Cc1ccccc1)N1CC(=O)N2[C@H](C1)[C@@H](c1ccc(-c3cccc(F)c3)cc1)[C@@H]2CO | -31.0 | 1.5 | 5.7 | 16.7 | -13.4 | -56.7
CCCNC(=O)COC(=O)c1ccccc1C(=O)c1ccc(Cl)c([N+](=O)[O-])c1 | 106.2* | 54.6* | 0.6 | -126.9 | 54.0 | 5.0
C[C@@H]1CN([C@H](C)CO)C(=O)c2cc(NC(=O)Nc3ccc(C(F)(F)F)cc3)ccc2O[C@@H](C)CCCCO[C@H]1CN(C)S(=O)(=O)c1ccc(Cl)cc1 | 17.7 | -10.4 | · | -8.5 | 88.4* | -7.8
NC1=C(Cl)C(=O)c2ccccc2C1=O | -12.0 | -14.4 | -2.9 | · | -2.6 | -56.8
C[C@H]1CN([C@@H](C)CO)C(=O)c2cccc(NC(=O)Nc3ccc(F)cc3)c2O[C@H]1CN(C)S(=O)(=O)c1ccc(Cl)cc1 | 6.6 | 13.1 | 3.3 | 2.9 | 66.7* | -5.3
COc1ccc(NC(=O)Nc2cccc([N+](=O)[O-])c2)cc1Cl | ? | -11.1 | -7.4 | -14.1 | -8.5 | -42.8
O=C(Nc1ccc(F)cc1)N1CC(=O)N2[C@H](CO)[C@@H](c3ccc(C#Cc4cccnc4)cc3)[C@@H]2C1 | 10.0 | -1.2 | -0.9 | 15.4 | · | -3.2
CCCCCCCCN1C(=O)[C@H](CC(=O)NCCC(C)C)C[C@@]2(C(=O)OCC)CCCC=C12 | 36.8 | 10.1 | 20.9* | · | -9.3 | 18.1
CO[C@H]1CN(C)C(=O)c2cc(NC(=O)c3nc4ccccc4s3)ccc2OC[C@@H](C)NC[C@@H]1C | -1.7 | 53.7* | 0.2 | 1.9 | -21.6 | 2.2
COc1cc(/C=N/N=C(N)N)ccc1OCc1ccc(Cl)cc1 | 32.1 | 44.1 | -0.3 | · | -17.4 | -59.6
O=C(C[C@@H]1C=C[C@@H](NS(=O)(=O)c2ccccc2F)[C@@H](CO)O1)NCCCN1CCOCC1 | 5.5 | · | -0.1 | 0.8 | · | -0.9
CC=Cc1ccc2n(c1=O)C[C@H]1[C@H](CO)[C@@H](C(=O)NC3CCC3)N(CC)[C@@H]21 (mixture of isomers) | -2.2 | 4.8 | -1.1 | · | 86.9* | 4.0
Cc1ccc2c(c1)CO[C@@]21O[C@H](CCO)C[C@H](O)[C@H]1O | -3.7 | -15.4 | 23.0* | 4.0 | -1.1 | 2.0
C[C@H]1CN(C)C(=O)c2cc(N(C)C)ccc2O[C@H]1CN(C)S(C)(=O)=O | · | · | · | · | · | -2.0
CN(C)C(=O)c1cccc(-c2ccc3c(c2)[C@H]2[C@H](CCN2C(=O)c2ccc4c(c2)OCO4)[C@@H](CO)N3)c1 | -12.8 | -1.2 | · | 7.6 | 21.3 | -6.6
O=C(CCN1C(=O)/C(=C/c2cccs2)SC1=S)N1CCCCC1 | 6.7 | 10.8 | 1.6 | 4.6 | 69.5* | 23.9
CCN(c1ccccc1)S(=O)(=O)c1ccc(OC)c(OC)c1 | -2.6 | -13.1 | -2.6 | 5.9 | · | -17.9*
COCC(=O)N1[C@@H]2Cn3c(ccc(-c4ccccc4)c3=O)[C@H]1[C@@H](C(=O)NCc1ccccn1)[C@@H]2CO | 3.6 | 4.2 | -34.0 | · | · | -1.5
CO[C@H](CN(C)Cc1cc(F)ccc1F)[C@H](C)CN(C(=O)Nc1ccc(F)cc1)[C@H](C)CO | -4.2 | -5.3 | 13.5 | 4.0 | · | -3.9
SMILES | LGR2 inh | EWS-Fli block | SIRT5 block | PGC1a acetyl inh | PAX8 reporter | rRNA inh HTS
O=C(NCCc1ccccc1)c1ccc2c(c1)OCCO2 | 101.7* | 90.2* | 2.8 | · | · | ·
NNc1nc2sc3c(c2c(=O)n1Cc1ccccc1)CCC3 | -10.6 | -11.3 | -3.3 | 20.7 | 4.0 | -33.5*
CNC[C@@H]1Oc2c(NC(=O)NC(C)C)cccc2C(=O)N(C)C[C@@H]1C | · | · | · | · | · | 2.0
CC1Cc2ccccc2N1CC(=O)Nc1ccc(Cl)c(S(=O)(=O)N(C)C)c1 (stereo not drawn) | 9.1 | 5.0 | 16.4* | -12.1 | -1.9 | 12.0
O=C(c1ccc(NS(=O)(=O)c2ccc(F)cc2)cc1)N1CCCCCC1 | 9.6 | 9.4 | 16.7* | · | -5.7 | 0.7
O=C(O)c1ccc(-n2cccc2/C=C2/NC(=O)N(c3ccccc3)C2=O)cc1 | 10.9 | 16.5 | 24.6* | -7.0 | -11.7 | -5.1
COC/C=C/C1=CC2=CC(=O)C(C)(OC(=O)c3cnc4ccccc4n3)C(=O)C2=CN1C1CC1 (stereo not drawn) | -5.0 | -30.7 | -1.8 | 5.2 | 65.9* | -9.0
O=C(C[C@@H]1CC[C@H]2[C@@H](COC[C@H](O)CN2C(=O)Nc2cc(Cl)cc(Cl)c2)O1)NCC1CCCCC1 | 5.4 | 10.1 | 8.8 | -3.8 | 16.2 | -26.1
CCOC(=O)N1CCN(c2nc3ccccc3n3cnnc23)CC1 | 7.3 | -6.3 | 0.4 | -2.3 | -9.5 | -17.3*
CN(C)C(=O)[C@]1(CCS(=O)(=O)c2ccccc2)N=C(c2ccc(OCCCO)cc2)O[C@@H]1c1ccccc1 | · | 16.0 | 1.8 | · | -3.4 | ·
Cc1ccnc(NC(=O)c2cccc(NC(=O)Cc3ccccc3)c2)c1 | -4.0 | -9.3 | 5.8 | -18.8 | -9.7 | -31.5*
N#C/C(=C\c1c[nH]c2ccccc12)C(=O)NC1CCCC1 | -19.6 | -72.7 | 0.5 | -6.8 | -10.8 | -35.5*
C[C@H](CO)N1C[C@H](C)[C@@H](CN(C)C(=O)Nc2ccc(C(F)(F)F)cc2)Oc2ccc(NC(=O)Nc3ccc4c(c3)OCO4)cc2C1=O | -9.9 | -7.2 | 9.0 | 1.9 | 15.5 | -5.7
NC(N)=N/N=C/c1ccc(OCc2ccccc2)c(OCc2ccccc2)c1 | 14.6 | 29.3 | 4.2 | · | -3.0 | -73.8
COc1ccc(OC)c(-c2csc(NC(=O)COC(=O)C3(C)CC3(Cl)Cl)n2)c1 (stereo not drawn) | 4.9 | -11.1 | -3.2 | · | -6.3 | -20.6*
CCn1nc(C)c(/C=C/C(=O)Nc2ccc(C)cc2C)c1C | -7.4 | 3.6 | 36.9* | · | 11.7 | -17.9
c1ncc(-c2ccc(C3[C@@H]4CN(Cc5ccc6c(c5)OCO6)C[C@H]3N4)cc2)cn1 (stereo partly drawn) | 10.4 | 2.7 | 0.5 | -1.8 | -2.7 | 5.1
COc1ccccc1C(=O)Nc1ccc(C)cc1C(=O)c1ccccc1 | · | -5.9 | 1.0 | · | 9.8 | ·
CC1Cc2ccccc2N1CC(=O)Nc1ccc(S(=O)(=O)N(C)C)cc1 (stereo not drawn) | 4.5 | 13.4 | -3.5 | · | 20.3 | 6.2
COC(=O)C1=C(C)N(Cc2ccc(C(F)(F)F)cc2)C(=NCC2CC2)NC1c1cccc(Cl)c1 (stereo not drawn) | 56.8* | 28.5 | · | · | 68.3* | -54.3
